In ChEMBL document CHEMBL1961873, “Compounds: GSK PKIS; Assays: Nanosyn kinase panel” (2012):

Columns and labels:
[1] = molecular target: T1, Mitogen-activated protein kinase 12 (Homo sapiens) (UniProt P53778); settings: at 1 µM;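 also: values are averaged p38gamma kinase inhibition readings, compounds tested at 1 µM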
T1 sequence (whole entry): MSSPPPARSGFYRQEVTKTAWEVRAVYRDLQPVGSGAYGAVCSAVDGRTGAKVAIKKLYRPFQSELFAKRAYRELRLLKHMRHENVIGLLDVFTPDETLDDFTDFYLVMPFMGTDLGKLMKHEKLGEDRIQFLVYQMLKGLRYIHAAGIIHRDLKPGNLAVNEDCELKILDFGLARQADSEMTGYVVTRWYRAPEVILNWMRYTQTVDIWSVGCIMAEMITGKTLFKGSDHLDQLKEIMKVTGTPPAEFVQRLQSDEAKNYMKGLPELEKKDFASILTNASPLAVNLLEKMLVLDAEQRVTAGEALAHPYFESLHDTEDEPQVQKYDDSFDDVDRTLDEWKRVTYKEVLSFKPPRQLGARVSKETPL

[2] = molecular target: SRSF protein kinase 1 (Homo sapiens) (UniProt Q96SB4); settings: at 0.1 µM
[3] = molecular target: SRSF protein kinase 1 (Homo sapiens) (UniProt Q96SB4); settings: at 1 µM
[4] = molecular target: Phosphatidylinositol 4,5-bisphosphate 3-kinase catalytic subunit alpha isoform (Homo sapiens) (UniProt P42336); settings: at 0.1 µM
[5] = molecular target: Phosphatidylinositol 4,5-bisphosphate 3-kinase catalytic subunit alpha isoform (Homo sapiens) (UniProt P42336); settings: at 1 µM
[6] = molecular target: T2, Phosphatidylinositol 4,5-bisphosphate 3-kinase catalytic subunit delta isoform (Homo sapiens) (UniProt O00329); settings: at 0.1 µM
T2 sequence (whole entry): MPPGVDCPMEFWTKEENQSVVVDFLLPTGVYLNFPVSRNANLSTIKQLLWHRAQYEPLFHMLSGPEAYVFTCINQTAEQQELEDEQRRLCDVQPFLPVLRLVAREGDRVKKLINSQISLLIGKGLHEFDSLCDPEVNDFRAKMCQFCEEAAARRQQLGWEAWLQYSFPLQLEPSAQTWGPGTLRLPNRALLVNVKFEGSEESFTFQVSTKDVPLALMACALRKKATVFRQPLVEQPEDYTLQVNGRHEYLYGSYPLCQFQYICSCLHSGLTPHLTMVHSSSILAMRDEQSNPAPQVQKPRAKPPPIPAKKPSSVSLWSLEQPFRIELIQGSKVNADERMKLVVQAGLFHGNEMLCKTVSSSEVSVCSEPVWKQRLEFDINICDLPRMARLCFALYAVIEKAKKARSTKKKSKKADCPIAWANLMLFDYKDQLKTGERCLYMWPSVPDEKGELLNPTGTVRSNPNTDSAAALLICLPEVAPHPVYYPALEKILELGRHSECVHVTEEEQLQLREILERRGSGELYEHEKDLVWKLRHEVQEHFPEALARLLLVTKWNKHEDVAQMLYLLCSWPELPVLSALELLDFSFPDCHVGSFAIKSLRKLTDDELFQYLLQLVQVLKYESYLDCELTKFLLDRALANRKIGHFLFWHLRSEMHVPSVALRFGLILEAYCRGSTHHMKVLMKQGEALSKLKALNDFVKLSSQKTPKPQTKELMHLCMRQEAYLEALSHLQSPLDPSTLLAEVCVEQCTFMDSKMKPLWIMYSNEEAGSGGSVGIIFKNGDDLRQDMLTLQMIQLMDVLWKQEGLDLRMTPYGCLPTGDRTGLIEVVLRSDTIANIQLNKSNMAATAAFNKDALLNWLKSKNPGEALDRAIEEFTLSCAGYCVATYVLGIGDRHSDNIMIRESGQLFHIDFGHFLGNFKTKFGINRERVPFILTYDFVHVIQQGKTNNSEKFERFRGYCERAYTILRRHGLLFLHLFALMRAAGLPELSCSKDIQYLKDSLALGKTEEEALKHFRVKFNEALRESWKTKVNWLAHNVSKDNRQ

[7] = molecular target: T2, Phosphatidylinositol 4,5-bisphosphate 3-kinase catalytic subunit delta isoform (Homo sapiens); settings: at 1 µM
[8] = molecular target: Phosphatidylinositol 4-kinase beta (Homo sapiens) (UniProt Q9UBF8); settings: at 0.1 µM
[9] = molecular target: Phosphatidylinositol 4-kinase beta (Homo sapiens) (UniProt Q9UBF8); settings: at 1 µM
[10] = molecular target: Sphingosine kinase 1 (Homo sapiens) (UniProt Q9NYA1); settings: at 0.1 µM
[11] = molecular target: Sphingosine kinase 1 (Homo sapiens) (UniProt Q9NYA1); settings: at 1 µM
[12] = molecular target: T3, Sphingosine kinase 2 (Homo sapiens) (UniProt Q9NRA0); settings: at 0.1 µM
T3 sequence (whole entry): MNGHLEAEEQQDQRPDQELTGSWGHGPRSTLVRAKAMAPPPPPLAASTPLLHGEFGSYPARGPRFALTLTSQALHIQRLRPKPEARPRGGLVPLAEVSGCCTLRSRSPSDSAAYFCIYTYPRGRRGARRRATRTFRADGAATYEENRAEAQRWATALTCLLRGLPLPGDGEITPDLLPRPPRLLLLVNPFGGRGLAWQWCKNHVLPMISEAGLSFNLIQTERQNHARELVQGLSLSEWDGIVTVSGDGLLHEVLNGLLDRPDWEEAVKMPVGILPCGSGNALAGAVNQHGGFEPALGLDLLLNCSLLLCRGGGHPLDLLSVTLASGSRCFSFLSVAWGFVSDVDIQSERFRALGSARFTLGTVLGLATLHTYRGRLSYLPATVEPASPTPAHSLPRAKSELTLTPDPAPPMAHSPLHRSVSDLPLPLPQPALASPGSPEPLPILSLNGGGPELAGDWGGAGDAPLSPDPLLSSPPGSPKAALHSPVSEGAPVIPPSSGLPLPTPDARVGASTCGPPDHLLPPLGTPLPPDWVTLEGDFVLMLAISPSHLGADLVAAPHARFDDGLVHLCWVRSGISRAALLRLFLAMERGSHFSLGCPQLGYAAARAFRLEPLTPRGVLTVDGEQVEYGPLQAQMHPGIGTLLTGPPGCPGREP

[13] = molecular target: T3, Sphingosine kinase 2 (Homo sapiens); settings: at 1 µM
[14] = molecular target: Casein kinase II subunit alpha (Homo sapiens) (UniProt P68400); settings: at 0.1 µM
[15] = molecular target: Casein kinase II subunit alpha (Homo sapiens) (UniProt P68400); settings: at 1 µM
[16] = molecular target: T4, Inhibitor of nuclear factor kappa-B kinase subunit alpha (Homo sapiens) (UniProt O15111); settings: at 0.1 µM
T4 sequence (whole entry): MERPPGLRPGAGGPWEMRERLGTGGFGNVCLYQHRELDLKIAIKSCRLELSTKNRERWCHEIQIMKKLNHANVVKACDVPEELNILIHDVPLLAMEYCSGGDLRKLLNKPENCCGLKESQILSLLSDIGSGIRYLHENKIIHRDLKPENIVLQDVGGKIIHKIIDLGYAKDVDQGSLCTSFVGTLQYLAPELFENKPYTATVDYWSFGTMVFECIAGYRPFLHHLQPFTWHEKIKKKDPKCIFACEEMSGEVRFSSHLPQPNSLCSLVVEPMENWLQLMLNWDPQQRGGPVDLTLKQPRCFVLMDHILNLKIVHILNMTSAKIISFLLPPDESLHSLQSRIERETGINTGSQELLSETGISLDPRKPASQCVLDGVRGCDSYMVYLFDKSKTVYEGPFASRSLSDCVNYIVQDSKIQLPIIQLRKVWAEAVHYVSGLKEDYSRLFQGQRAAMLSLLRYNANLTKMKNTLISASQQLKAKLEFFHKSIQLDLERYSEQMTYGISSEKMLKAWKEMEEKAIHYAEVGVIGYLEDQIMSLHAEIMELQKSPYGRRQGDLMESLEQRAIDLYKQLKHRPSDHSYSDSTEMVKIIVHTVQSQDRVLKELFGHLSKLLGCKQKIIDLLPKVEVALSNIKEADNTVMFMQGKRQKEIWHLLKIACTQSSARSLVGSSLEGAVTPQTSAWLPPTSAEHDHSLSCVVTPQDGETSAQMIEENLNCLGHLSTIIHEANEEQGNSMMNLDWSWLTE

[17] = molecular target: T4, Inhibitor of nuclear factor kappa-B kinase subunit alpha (Homo sapiens); settings: at 1 µM
[18] = molecular target: T5, Inhibitor of nuclear factor kappa-B kinase subunit beta (Homo sapiens) (UniProt O14920); settings: at 0.1 µM
T5 sequence (whole entry): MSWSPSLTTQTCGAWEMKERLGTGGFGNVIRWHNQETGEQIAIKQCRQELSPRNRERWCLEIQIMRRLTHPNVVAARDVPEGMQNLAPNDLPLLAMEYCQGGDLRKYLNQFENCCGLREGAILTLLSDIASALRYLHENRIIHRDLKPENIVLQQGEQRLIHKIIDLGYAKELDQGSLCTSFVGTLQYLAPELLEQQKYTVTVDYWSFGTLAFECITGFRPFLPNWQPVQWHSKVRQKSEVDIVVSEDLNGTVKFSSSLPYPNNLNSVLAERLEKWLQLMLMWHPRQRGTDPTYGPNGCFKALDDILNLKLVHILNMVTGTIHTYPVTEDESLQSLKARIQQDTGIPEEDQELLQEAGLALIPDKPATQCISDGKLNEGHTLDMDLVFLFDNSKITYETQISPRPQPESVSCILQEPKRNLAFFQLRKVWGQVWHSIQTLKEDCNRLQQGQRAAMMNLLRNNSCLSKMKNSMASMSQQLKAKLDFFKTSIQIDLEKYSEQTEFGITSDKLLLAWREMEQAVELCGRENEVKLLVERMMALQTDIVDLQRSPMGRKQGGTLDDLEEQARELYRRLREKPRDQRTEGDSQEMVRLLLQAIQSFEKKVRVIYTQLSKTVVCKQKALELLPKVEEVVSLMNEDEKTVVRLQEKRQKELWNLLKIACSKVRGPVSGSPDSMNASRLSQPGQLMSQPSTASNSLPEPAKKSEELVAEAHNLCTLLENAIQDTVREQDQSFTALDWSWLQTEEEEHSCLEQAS

[19] = molecular target: T5, Inhibitor of nuclear factor kappa-B kinase subunit beta (Homo sapiens); settings: at 1 µM
[20] = molecular target: T6, Inhibitor of nuclear factor kappa-B kinase subunit epsilon (Homo sapiens) (UniProt Q14164); settings: at 0.1 µM;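 also: mean inhibition of IKKε reported, from the GSK PKIS dataset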
T6 sequence (whole entry): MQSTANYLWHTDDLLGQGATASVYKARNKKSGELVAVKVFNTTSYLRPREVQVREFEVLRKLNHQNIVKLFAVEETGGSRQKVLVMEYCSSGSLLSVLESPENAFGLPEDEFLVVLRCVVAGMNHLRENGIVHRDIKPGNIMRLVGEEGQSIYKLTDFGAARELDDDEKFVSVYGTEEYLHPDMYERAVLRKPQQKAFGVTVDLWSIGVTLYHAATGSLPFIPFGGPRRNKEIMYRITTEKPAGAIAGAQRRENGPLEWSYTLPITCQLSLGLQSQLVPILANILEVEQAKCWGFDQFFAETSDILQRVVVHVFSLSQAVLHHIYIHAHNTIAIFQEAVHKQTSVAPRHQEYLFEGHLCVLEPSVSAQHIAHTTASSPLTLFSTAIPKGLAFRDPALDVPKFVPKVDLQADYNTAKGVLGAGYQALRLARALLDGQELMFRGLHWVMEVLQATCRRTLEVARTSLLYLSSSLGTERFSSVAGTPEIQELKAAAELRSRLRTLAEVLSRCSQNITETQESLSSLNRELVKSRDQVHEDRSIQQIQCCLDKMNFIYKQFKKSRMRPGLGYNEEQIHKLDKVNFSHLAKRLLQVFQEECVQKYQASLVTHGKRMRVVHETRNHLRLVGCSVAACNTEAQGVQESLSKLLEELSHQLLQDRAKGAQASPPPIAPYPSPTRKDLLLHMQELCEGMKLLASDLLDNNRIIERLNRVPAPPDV

Phosphatidylinositol 4,5-bisphosphate 3-kinase catalytic subunit alpha isoform (Homo sapiens), sequence (P42336 whole entry, canonical isoform): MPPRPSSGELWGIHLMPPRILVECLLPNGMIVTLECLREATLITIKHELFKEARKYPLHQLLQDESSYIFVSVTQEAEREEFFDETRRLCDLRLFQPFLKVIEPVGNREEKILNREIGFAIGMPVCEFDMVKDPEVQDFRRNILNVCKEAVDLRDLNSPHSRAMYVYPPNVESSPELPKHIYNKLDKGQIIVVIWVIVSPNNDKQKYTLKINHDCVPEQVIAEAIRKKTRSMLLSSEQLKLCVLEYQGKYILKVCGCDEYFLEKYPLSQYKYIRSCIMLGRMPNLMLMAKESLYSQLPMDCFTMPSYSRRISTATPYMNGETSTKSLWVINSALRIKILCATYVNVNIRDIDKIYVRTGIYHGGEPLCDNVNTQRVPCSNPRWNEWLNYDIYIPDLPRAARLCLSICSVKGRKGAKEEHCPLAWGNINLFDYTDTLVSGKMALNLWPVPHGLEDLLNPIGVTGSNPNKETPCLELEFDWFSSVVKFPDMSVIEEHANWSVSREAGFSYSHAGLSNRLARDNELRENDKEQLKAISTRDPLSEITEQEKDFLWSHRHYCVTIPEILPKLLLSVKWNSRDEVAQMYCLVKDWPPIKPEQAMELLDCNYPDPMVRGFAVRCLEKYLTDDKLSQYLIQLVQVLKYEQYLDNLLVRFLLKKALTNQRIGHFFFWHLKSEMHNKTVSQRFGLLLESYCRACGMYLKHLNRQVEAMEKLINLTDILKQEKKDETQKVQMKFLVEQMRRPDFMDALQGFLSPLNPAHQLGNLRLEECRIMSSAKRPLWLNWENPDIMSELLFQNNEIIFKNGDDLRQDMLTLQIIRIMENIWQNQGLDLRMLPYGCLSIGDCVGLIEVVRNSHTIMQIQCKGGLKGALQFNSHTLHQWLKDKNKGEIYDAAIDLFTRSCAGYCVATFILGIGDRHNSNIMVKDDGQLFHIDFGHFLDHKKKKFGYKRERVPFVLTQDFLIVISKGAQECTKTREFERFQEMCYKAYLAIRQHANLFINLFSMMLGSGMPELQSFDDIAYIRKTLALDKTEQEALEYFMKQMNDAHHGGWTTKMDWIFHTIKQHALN
Casein kinase II subunit alpha (Homo sapiens), sequence (P68400 whole entry, looked up): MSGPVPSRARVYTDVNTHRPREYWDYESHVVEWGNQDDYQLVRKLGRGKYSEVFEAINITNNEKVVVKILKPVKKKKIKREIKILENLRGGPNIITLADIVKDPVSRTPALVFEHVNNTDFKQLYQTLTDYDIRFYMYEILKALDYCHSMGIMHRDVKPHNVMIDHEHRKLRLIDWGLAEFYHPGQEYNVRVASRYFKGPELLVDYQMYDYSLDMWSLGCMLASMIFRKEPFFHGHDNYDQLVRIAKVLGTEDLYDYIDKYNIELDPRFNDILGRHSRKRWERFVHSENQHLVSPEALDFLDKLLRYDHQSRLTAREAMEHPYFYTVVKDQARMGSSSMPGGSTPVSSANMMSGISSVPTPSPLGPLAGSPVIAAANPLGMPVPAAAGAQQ
Phosphatidylinositol 4-kinase beta (Homo sapiens), sequence (Q9UBF8 2-816 limits assumed): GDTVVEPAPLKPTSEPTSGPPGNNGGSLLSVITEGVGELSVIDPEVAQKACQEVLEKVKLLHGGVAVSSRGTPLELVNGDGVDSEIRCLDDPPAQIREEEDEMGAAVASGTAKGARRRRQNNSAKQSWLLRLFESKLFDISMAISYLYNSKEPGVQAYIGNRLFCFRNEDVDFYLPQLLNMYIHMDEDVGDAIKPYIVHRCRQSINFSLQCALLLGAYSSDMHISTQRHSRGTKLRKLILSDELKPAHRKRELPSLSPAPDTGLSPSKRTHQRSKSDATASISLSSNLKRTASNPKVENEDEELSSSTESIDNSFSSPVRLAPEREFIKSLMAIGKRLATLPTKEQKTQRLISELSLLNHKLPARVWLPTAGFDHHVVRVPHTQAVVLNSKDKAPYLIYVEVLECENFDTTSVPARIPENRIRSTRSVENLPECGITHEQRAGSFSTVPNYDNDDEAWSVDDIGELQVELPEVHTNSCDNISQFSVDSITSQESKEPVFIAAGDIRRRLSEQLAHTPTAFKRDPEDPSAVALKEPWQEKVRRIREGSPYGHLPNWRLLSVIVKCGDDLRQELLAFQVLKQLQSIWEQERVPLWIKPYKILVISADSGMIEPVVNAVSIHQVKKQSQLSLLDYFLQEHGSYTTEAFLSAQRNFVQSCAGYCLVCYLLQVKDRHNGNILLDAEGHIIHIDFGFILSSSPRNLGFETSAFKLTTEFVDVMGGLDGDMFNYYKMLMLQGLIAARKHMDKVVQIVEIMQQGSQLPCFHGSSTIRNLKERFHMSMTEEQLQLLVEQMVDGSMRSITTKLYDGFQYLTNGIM
Sphingosine kinase 1 (Homo sapiens), sequence (Q9NYA1 whole entry): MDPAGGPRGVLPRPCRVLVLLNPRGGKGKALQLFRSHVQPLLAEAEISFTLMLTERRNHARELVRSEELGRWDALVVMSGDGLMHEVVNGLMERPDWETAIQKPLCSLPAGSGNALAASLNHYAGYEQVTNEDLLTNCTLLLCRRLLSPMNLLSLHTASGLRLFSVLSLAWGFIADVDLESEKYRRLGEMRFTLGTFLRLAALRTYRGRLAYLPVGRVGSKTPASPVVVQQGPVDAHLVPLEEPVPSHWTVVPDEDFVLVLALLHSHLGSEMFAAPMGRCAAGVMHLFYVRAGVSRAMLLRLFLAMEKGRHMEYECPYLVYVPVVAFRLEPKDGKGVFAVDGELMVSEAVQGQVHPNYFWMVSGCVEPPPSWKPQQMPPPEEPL
SRSF protein kinase 1 (Homo sapiens), sequence (Q96SB4 whole entry, canonical isoform): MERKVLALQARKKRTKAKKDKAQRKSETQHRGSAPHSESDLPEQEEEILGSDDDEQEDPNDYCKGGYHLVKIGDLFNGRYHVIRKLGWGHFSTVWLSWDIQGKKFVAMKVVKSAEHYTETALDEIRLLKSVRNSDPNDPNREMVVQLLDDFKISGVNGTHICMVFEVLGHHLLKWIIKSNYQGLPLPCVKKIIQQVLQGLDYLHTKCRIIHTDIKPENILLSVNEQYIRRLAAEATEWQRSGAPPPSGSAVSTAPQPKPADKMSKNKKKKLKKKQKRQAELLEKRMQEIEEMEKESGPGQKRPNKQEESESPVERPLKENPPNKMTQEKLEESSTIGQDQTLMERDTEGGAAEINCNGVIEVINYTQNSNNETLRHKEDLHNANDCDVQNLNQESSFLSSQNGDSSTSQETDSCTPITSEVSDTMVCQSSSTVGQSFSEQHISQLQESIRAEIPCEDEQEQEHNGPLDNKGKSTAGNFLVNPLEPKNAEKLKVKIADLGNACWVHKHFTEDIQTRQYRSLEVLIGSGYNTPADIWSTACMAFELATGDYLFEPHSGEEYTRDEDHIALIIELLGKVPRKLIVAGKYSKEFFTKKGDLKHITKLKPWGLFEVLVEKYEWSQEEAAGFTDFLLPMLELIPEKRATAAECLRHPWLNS

SMILES | inhibition [1] [%] | inhibition [2] [%] | inhibition [3] [%] | inhibition [4] [%] | inhibition [5] [%] | inhibition [6] [%] | inhibition [7] [%] | inhibition [8] [%] | inhibition [9] [%] | inhibition [10] [%] | inhibition [11] [%] | inhibition [12] [%] | inhibition [13] [%] | inhibition [14] [%] | inhibition [15] [%] | inhibition [16] [%] | inhibition [17] [%] | inhibition [18] [%] | inhibition [19] [%] | inhibition [20] [%]
CNC(=O)c1sc(-n2cnc3cc(OC)c(OC)cc32)cc1OCc1ccccc1C(F)(F)F | 1.74 | -2.64 | -0.97 | 3.44 | 4.4 | 0.73 | 6.41 | 6.54 | 0.66 | -7.75 | -2.69 | -1.57 | -1.5 | 5.33 | 1.77 | 9.1 | 6.49 | 4.41 | 2.57 | 7.72
Cc1ccc(-c2cc3c(NC(=O)C4CC4)ncnc3o2)cc1 | 2.7 | -2.33 | -1.12 | 1.23 | 2.63 | 2.48 | 3.33 | -4.86 | -6.67 | 3.8 | -8.41 | -0.23 | -0.24 | 2.02 | 10.8 | 4.84 | 1.2 | 2.98 | 4.2 | 4.06
CN(C)CCNC(=O)Nc1ccc(N(C)c2ccnc(Nc3ccc(CS(C)(=O)=O)cc3)n2)cc1 | 2.24 | -1.44 | -2.68 | 2.6 | 3.13 | 2.63 | 5.9 | 2.65 | 15.7 | 0.26 | -1.23 | -0.06 | 2.33 | 2.94 | 0.31 | 2.05 | 0.39 | 7.67 | 1.94 | 3.33
NS(=O)(=O)c1ccc(N/N=C2\C(=O)Nc3cccc(CCc4ccncc4)c32)cc1 | 0.75 | -0.62 | -1 | 0.59 | 1.55 | 0.97 | 3.61 | 2.1 | 1.01 | 1.36 | 3.16 | 0 | -4.51 | 5.35 | 2.3 | -0.34 | 1.3 | 0.73 | -2.12 | -0.26
